Reference: PubChem BioAssay (EPA / NIEHS)
Activity calls are given as the source filed them. How the source made its calls: active means hit-call score of the fitted dose curve at least 0.9, where 1 is the maximum; inactive means score below 0.9.

target: Hepatocyte nuclear factor 6 (Homo sapiens) (UniProt Q9UBC0); assay: ATG_HNF6_CIS: Attagene CIS-FACTORIAL HepG2 Assay for human Hepatocyte Nuclear Factor 6 (HNF6) (AID 2282952); details: HepG2 Attagene cis-factorial HNF6 reporter transcription; actives raise or lower the signal
Sequence (Q9UBC0 whole entry, looked up): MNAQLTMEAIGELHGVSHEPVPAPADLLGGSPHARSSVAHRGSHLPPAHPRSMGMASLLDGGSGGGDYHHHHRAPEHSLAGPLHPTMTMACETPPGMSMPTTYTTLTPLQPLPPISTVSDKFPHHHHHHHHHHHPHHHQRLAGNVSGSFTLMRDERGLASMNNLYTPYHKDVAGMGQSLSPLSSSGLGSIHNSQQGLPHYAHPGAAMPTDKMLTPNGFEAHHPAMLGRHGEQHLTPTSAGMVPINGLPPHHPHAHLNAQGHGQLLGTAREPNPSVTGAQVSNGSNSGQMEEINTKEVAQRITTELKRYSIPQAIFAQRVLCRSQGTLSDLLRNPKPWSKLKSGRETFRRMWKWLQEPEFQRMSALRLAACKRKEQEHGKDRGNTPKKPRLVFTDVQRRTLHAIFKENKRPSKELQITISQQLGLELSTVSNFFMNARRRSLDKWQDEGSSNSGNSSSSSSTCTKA
Method: ATG_CIS is a cell-based, multiplexed-readout assay that uses HepG2, a human liver cell line, with measurements taken at 24 hours after chemical dosing in a 24-well plate.ATG_HNF6_CIS is one of 52 assay component(s) measured or calculated from the ATG_CIS assay. It is designed to make measurements of mRNA induction, a form of inducible reporter, as detected with fluorescence intensity signals by Reverse transcription polymerase chain reaction (RT-PCR) and Capillary electrophoresis technology.Data from the assay component ATG_HNF6_CIS was analyzed into 1 assay endpoint. This assay endpoint, ATG_HNF6_CIS, was analyzed with bidirectional fitting relative to DMSO as the negative control and baseline of activity. Using a type of inducible reporter, measures of mRNA for gain or loss-of-signal activity can be used to understand the reporter gene at the transcription factor-level as they relate to the gene ONECUT1. Furthermore, this assay endpoint can be referred to as a primary readout, because this assay has produced multiple assay endpoints where this one serves a reporter gene function. To generalize the intended target to other relatable targets, this assay endpoint is annotated to the dna binding intended target family, where the subfamily is homeobox protein.
Human liver HepG2 cells are transiently transfected with multiple reporter transcription units (MRTUs) in 6-well plates using FuGene 6 reagent (Roche; 3 ml FuGene/1 mg DNA). The MRTU constructs are regulated by a cis-regulating element (promoter). […] A major difference between the CIS and TRANS system is that in CIS activities of endogenous TFs are measured, whereas the TRANS assay evaluates changes in activities of exogenous, chimeric NR-Gal4 proteins. […] At the end of 24 hour incubation, total RNA was isolated using TriZol reagent (Invitrogen). The isolated RNA is then reverse-transcribed using oligo(dT) primer and Mo-MLV reverse transcriptase (Invitrogen) with DNAse I (Ambion) treatment for 30 min. The one-tenth of the produced cDNA was amplified by PCR using Taq DNA polymerase (Invitrogen) and two reporter sequence-specific primers. The PCR products were fluorescently labeled by primer extension with 6-arboxyfluorescein (6-FAM) 5'-labeled reporter sequence-specific primer (2 min at 95 C, 20 s at 68 C and 10 min at 72 C) and these products were digested with 5U of HpaI (New England Biolabs) for 2h at 37 C. The fragments were purified using Qiaquick PCR columns (Qiagen), analyzed on an ABI 3130xL genetic analyzer (Applied Biosystems) with peak positions identified by using a set of X-rhodamine (ROX)-labeled MapMarker1000 molecular weight standards (BioVentures). The raw capillary electrophoresis data was processed using Attagraph software (Attagene).

| Structure (SMILES) | outcome |
| --- | --- |
| COC(CC(C)CCCC(C)(C)O)OC (stereo not given) | inactive |
| CCCCCCCCCC(=O)OC | inactive |
| Cc1cc(CCC(=O)OCCOCCOCCOC(=O)CCc2cc(C)c(O)c(C(C)(C)C)c2)cc(C(C)(C)C)c1O | inactive |
| c1ccc2[nH]cnc2c1 | inactive |
| CC1(C)C2=CCCC(C)(C)[C@]23CC[C@H]1C3 | inactive |
| CC(C)(CO)[C@@H](O)C(=O)NCCC(=O)O | inactive |
| CCCCCCCCCCCCCC(=O)OCC(O)CO (stereo not given) | inactive |
| C=C(C)C(=O)OCC(CC)(COC(=O)C(=C)C)COC(=O)C(=C)C | inactive |
| CC(C)Nc1nc(N)nc(Cl)n1 | inactive |
| O=CN1CCOCC1 | inactive |
| CC1CC(O)CC(C)(C)C1 (stereo not given) | inactive |
| C=COCCOCCOC=C | inactive |
| CCCC(=O)OC(C)(C)Cc1ccccc1 | inactive |
| CCCCC1(COC(=O)CCC(=O)O)C(=O)N(c2ccccc2)N(c2ccccc2)C1=O | inactive |
| N#Cc1cscn1 | inactive |
| CCN(CC)C(=O)N(CC)CC | inactive |
| CCOC(=O)[C@@H](C)Oc1ccc(Oc2nc3ccc(Cl)cc3o2)cc1 | inactive |
| O=C(Nc1ccc2c(O)c(N=Nc3ccc(N=Nc4ccc(S(=O)(=O)O)cc4)cc3)c(S(=O)(=O)O)cc2c1)c1ccccc1 | inactive |
| CCCCCCCCCCCCCCN(CCO)CCO | inactive |
| C[C@@H]1CCN(C(=O)[C@H](CCCN=C(N)N)NS(=O)(=O)c2cccc3c2NC[C@H](C)C3)[C@@H](C(=O)O)C1 | inactive |

| Structure (SMILES) | outcome |
| --- | --- |
| C=C(C)[C@@H]1CC=C(C)C(=O)C1 | inactive |
| O=C1c2ccccc2C(=O)c2c(O)ccc(O)c21 | inactive |
| OC[C@H]1O[C@@H]2O[C@H]3[C@H](O)[C@@H](O)[C@@H](O[C@H]4[C@H](O)[C@@H](O)[C@@H](O[C@H]5[C@H](O)[C@@H](O)[C@@H](O[C@H]6[C@H](O)[C@@H](O)[C@@H](O[C@H]7[C@H](O)[C@@H](O)[C@@H](O[C@H]8[C@H](O)[C@@H](O)[C@@H](O[C@H]9[C@H](O)[C@@H](O)[C@@H](O[C@H]1[C@H](O)[C@H]2O)O[C@@H]9CO)O[C@@H]8CO)O[C@@H]7CO)O[C@@H]6CO)O[C@@H]5CO)O[C@@H]4CO)O[C@@H]3CO | inactive |
| CC/C=C\CC/C=C/CO | inactive |
| CC=Cc1ccc(OC)c(OC)c1 | inactive |
| CCOC(=O)C1OC1c1ccccc1 (stereo not given) | inactive |
| C[C@H](CCC(=O)NCC(=O)O)[C@H]1CC[C@H]2[C@@H]3[C@H](O)C[C@@H]4C[C@H](O)CC[C@]4(C)[C@H]3C[C@H](O)[C@]12C | inactive |
| CCCCOC(=O)CCCCCCCC(=O)OCCCC | inactive |
| CC(=O)O[C@@H]1CC2CCC1(C)C2(C)C (stereo not given in full) | inactive |
| CC(=O)O[C@@H]1C[C@@H]2CC[C@@]1(C)C2(C)C | inactive |
| COCCOCCOCCO | inactive |
| CCCCC(CC)C(=O)OC(C)C (stereo not given) | inactive |
| CC(C)CCCCCCc1ccc(OCCOCCO)cc1 | inactive |
| COc1cccc(OC)c1O | inactive |
| O=[N+]([O-])c1ccc(O)cc1C(F)(F)F | inactive |
| COc1cc(C(C)C)ccc1C | inactive |
| Cc1cc(C)nc(NS(=O)(=O)c2ccc(N)cc2)n1 | inactive |
| CCC(C)S (stereo not given) | inactive |
| CCOc1ccccc1O | inactive |
| NCc1ccco1 | inactive |
